The structures appear in SMILES notation. Compounds without any hit were thinned out: in the full panel of roughly 83,000, 20% have a hit.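 In brief: 96-well plates, 48 h treatment, single concentration, percent growth endpoint.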 Unmarked numbers belong to inactive results. Activity calls are given as the source filed them. How the source made its calls: active means growth percent below 10; inactive means the rest.

Results on 21 compounds are retold here after PubChem BioAssay (NCI).

The test system of the assay is M14 melanoma. Description: NCI-60 one-dose screen, 48 h (100 = growth as untreated, 0 = no growth, -100 = all killed). Particulars: 10 µM.
Consider `Cc1ccc(NCC(=O)Nn2c(COc3ccccc3)nc3ccccc3c2=O)cc1`, for which the growth is 93.3%.

As to `NS(=O)(=O)c1ccc(N=Nc2c(O)n(CC(=O)Nc3ccccc3Br)c3ccccc23)cc1`, the growth was 27.9%.

`CN(C(=O)c1ccc(C(F)(F)F)cc1C(F)(F)F)c1sc2c(c1C#N)CCC(=O)C2`: the growth was 73.9%.

Take `CC(C)(C)Nc1nc2cc(Cl)c(Cl)cc2nc1S(C)(=O)=O`: the growth was 5.68% (active).

On to `Cc1ccc(/C(N)=N/c2sc(-c3ccccc3)nc2-c2ccccc2)cc1`, for which the growth was 79.6%.

As to `O=c1cc(-c2ccccc2)oc2cc(OCCCNCc3ccccc3)cc(O)c12`, the growth is -76% (active).

Take `CCOC(=O)C1NN(c2ccc(S(N)(=O)=O)cc2)c2nc3nc(-c4cccs4)cc(-c4cccs4)c3c(=O)n21` (stereo unspecified): the growth is 74%.

On to `N#Cc1c(NC(=O)c2ccc(C(F)(F)F)cc2)sc2c1CCC(O)=C2`, for which the growth is 13%.

With `Cc1cc(C(F)(F)F)ccc1C(=O)Nc1sc2c(c1C#N)CCC(=O)C2`, the growth was -59.2% (active).

With `Cc1ccc(F)cc1N/C=c1\s/c(=C(\C#N)C(=O)Nc2ccccc2)n(-c2ccccc2)c1=O`, the growth is 82.4%.

As for `O=C(O)CCCCCCCCCCN1C(=O)/C(=C/c2cnc(-c3ccccc3)s2)SC1=S`, the growth is 101%.

Turning to `O=C1NC(=NC2CCCCCC2)N/C1=C\c1ccc2ncoc2c1`, the growth was 64.4%.

As to `COc1ccc2[nH]c(=O)c(CSc3cccc(N)c3)cc2c1`, the growth is 24%.

On to `O=C(c1ccc(Cl)cc1)C1[C@H](c2ccc(Br)cc2)[C@@H](c2ccccc2)NC12C(=O)Nc1ccc(Cl)cc12` (stereo partly specified), for which the growth is 6.42% (active).

As for `C=CC(=O)Nc1ccc(C(=O)/C=C/c2ccc(N(C)CCF)cc2)c(O)c1`, the growth is -56.3% (active).

For `COc1cccc(/C=C2\N=C(C)N(CCc3ccc(S(N)(=O)=O)cc3)C2=O)c1`, the growth was 100%.

Take `COc1cc2oc(-c3cccc(C(=O)Nc4ccc(Cl)cc4)c3)cc(=O)c2c(OCCNC(=O)CNC(=O)OC(C)(C)C)c1OC`: the growth was 60.2%.

For the compound `Brc1ccc(/C=N/Nc2ncnc3sc4c(c23)CCN(Cc2ccccc2)C4)cc1`, the growth is -12.1% (active).

In the case of `Cc1cc2nc3c4ccccc4n(CCO)c3nc2cc1C`, the growth is 84.6%.

Turning to `O=C1NC(=NC23CC4CC(CC(C4)C2)C3)N/C1=C\c1ccc2ncccc2n1`, the growth is 14.5%.

As to `CN1CCN(Cc2ccc(C(=O)Nc3cccc(Nc4ccc5cc(O)ccc5n4)c3)cc2C(F)(F)F)CC1`, the growth is -40.2% (active).
